Test results reported in PubChem BioAssay AID602197 (NMMLSC, 2012).
The other results are listed elsewhere or left out. Activity calls are given as the source filed them. No stated cut-off is given here; in the data, active means response above about 24%; inactive means the rest.

experiment: V-ATPase regulators in yeast, one dose – S. cerevisiae, pH-sensitive GFP, second cherry-pick, confirmation (AID 602197);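 further: plate controls were vehicle wells for no effect and positive control wells for full effect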; settings: S. cerevisiae pHLuorin cytosolic pH, V-ATPase proton transport; at 10 µM; active compounds read high

response, inactive:
Cc1occc1C(=O)Nc1nnc(C2CCCCC2)s1 3.1%, COc1ccc(/C=N/NC(=O)c2cccc(C(F)(F)F)c2)cc1 -3.87%, CCOc1ccc(CCNC(=O)C2=C(C)C(=O)OC23CCC(C)CC3)cc1OCC (centres undefined) 5.21%, CCOC(=O)Cn1c(-c2cccnc2Cl)nc2ccccc21 1.29%, COC(=O)COc1ccc2c(=O)c(Oc3ccccc3Br)coc2c1 -1.59%, CCCCNc1ccc(C(=O)Nc2cccc(C)n2)cc1[N+](=O)[O-] 2.43%, Nc1ccc(C(=O)NCc2ccccc2)cc1 -2.67%, O=C(C1=C[C@H](C2CC2)C[C@H](OCc2ccc(CO)cc2)O1)N1CCN(Cc2ccccc2)CC1 1.94%, O=S1(=O)C=C(SCCN2CCCC2)c2ccccc21 -0.88%, Cc1ccnc(SCC(=O)Nc2cccc(S(=O)(=O)N3CCOCC3)c2)n1 0.72%, O=C(COC(=O)c1ccccc1Br)Nc1nnc(-c2ccccc2)o1 3.01%, CCc1ccc(CNC(=O)CCc2nc(-c3cccs3)no2)cc1 2.27%, Cc1cc(OC(=O)c2ccccc2)c([N+](=O)[O-])c(=O)[nH]1 1.38%, O=C(NCC1CCCCC1)c1cc(S(=O)(=O)N2CCCCC2)ccc1N1CCOCC1 -0.11%, COc1ccccc1CNC(=O)COC(=O)c1sc(C)nc1C 1.62%, C/C=C/C(=O)OCc1csc(CC(=O)Nc2ccccc2C)n1 -3.22%, O=C1c2ccccc2C(=O)N1CCCCCCN1C(=O)c2ccccc2C1=O 2.04%, COC(=O)c1c(-c2ccc(C)cc2)csc1N 0.92%, Cc1ccc2nc(-c3ccncc3)cc(C(=O)Nc3ccc(OC(F)F)cc3)c2c1 2.3%, CC(=O)N1CCC(N(C(=O)Nc2ccc(Cl)cc2)C(C)C)CC1 2.59%, COc1cc2c(cc1/C=C1/NC(=O)N(c3ccccc3)C1=O)OCO2 -0.72%, COc1ccc(C(=O)N(Cc2ccccc2)c2ccc(C)cc2)cc1S(=O)(=O)N1CCOCC1 -6.57%, O=C(O/N=C(/c1ccccc1)c1ccncc1)c1ccccc1[N+](=O)[O-] 4.81%, CCOC(=O)N1CCN(CC(=O)n2c(C)c(C)c3ccccc32)CC1 1.66%
